# Reference: PubChem BioAssay AID1159580 (chemical genetic matrix, 2015)
# Out of some 5,500 compounds screened, about 2,000 (36%) were called active. Another 18% or so got no clear call; they are omitted. Some of the results follow. Values without a mark were called inactive. No stated cut-off is given here; in the data, active means normalized growth mostly below about 0.91 (no sharp cut-off); inconclusive means no clear call, values can overlap the other calls; inactive means mostly above about 0.92.
# Experiment: chemical genetic growth profiling, strain panel (AID 1159580);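 further: tested at 20 µM; growth read once vehicle control cultures reached saturation at 30 °C; 1 = growth at the plate median or of vehicle wells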
# Conditions: growth OD
smiles,measurement,setting,value
C=C1C(=O)O[C@@H]2C[C@@]3(C)CCC[C@H](C)C3=C[C@H]12,normalized growth,"S. cerevisiae deletion strains, locus YJR043C, strain POL32, stronger effect = lower value",0.88
same,normalized growth,"S. cerevisiae deletion strains, locus YJR066W, strain TOR1, stronger effect = lower value",0.939
same,normalized growth,"S. cerevisiae deletion strains, locus YKL009W, strain mrt4, stronger effect = lower value",1.01
same,normalized growth,"S. cerevisiae deletion strains, locus YKL068W, stronger effect = lower value",0.946
same,normalized growth,"S. cerevisiae deletion strains, locus YKL085W, strain MDH1 (second series), stronger effect = lower value",0.909 (active)
same,normalized growth,"S. cerevisiae deletion strains, locus YKL085W, strain MDH1, stronger effect = lower value",0.909 (active)
same,normalized growth,"S. cerevisiae deletion strains, locus YKL160W, strain elf1, stronger effect = lower value",0.78 (active)
same,normalized growth,"S. cerevisiae deletion strains, locus YKL190W, strain CNB1, stronger effect = lower value",0.934
same,normalized growth,"S. cerevisiae deletion strains, locus YKR001C, strain vps1, stronger effect = lower value",0.496 (active)
same,normalized growth,"S. cerevisiae deletion strains, locus YKR026C, strain gcn3, stronger effect = lower value",0.893 (active)
same,normalized growth,"S. cerevisiae deletion strains, locus YKR091W, strain srl3, stronger effect = lower value",0.913 (active)
same,normalized growth,"S. cerevisiae deletion strains, locus YLL001W, strain dnm1, stronger effect = lower value",0.842 (active)
same,normalized growth,"S. cerevisiae deletion strains, locus YLL026W, stronger effect = lower value",0.869 (active)
same,normalized growth,"S. cerevisiae deletion strains, locus YLL041C, strain sdh2, stronger effect = lower value",0.888 (active)
same,normalized growth,"S. cerevisiae deletion strains, locus YLR027C, strain aat2, stronger effect = lower value",0.827 (active)
same,normalized growth,"S. cerevisiae deletion strains, locus YLR039C, strain RIC1, stronger effect = lower value",0.221 (active)
same,normalized growth,"S. cerevisiae deletion strains, locus YLR058C, strain SHM2, stronger effect = lower value",0.898
same,normalized growth,"S. cerevisiae deletion strains, locus YLR102C, strain apc9, stronger effect = lower value",0.942
same,normalized growth,"S. cerevisiae deletion strains, locus YLR113W, strain HOG1, stronger effect = lower value",0.991
same,normalized growth,"S. cerevisiae deletion strains, locus YLR221C, strain rsa3, stronger effect = lower value",0.751 (active)
same,normalized growth,"S. cerevisiae deletion strains, locus YLR258W, strain gsy2, stronger effect = lower value",0.819 (active)
same,normalized growth,"S. cerevisiae deletion strains, locus YLR262C, strain YPT6 (second series), stronger effect = lower value",0.259 (active)
same,normalized growth,"S. cerevisiae deletion strains, locus YLR262C, strain YPT6, stronger effect = lower value",0.268 (active)
same,normalized growth,"S. cerevisiae deletion strains, locus YLR268W, strain sec22, stronger effect = lower value",0.668 (active)
same,normalized growth,"S. cerevisiae deletion strains, locus YLR320W, strain mms22, stronger effect = lower value",0.597 (active)
same,normalized growth,"S. cerevisiae deletion strains, locus YLR330W, strain CHS5, stronger effect = lower value",0.848 (active)
same,normalized growth,"S. cerevisiae deletion strains, locus YLR342W, strain FKS1 (second series), stronger effect = lower value",0.864
same,normalized growth,"S. cerevisiae deletion strains, locus YLR342W, strain FKS1, stronger effect = lower value",0.885 (active)
same,normalized growth,"S. cerevisiae deletion strains, locus YLR357W, strain rsc2, stronger effect = lower value",0.662 (active)
same,normalized growth,"S. cerevisiae deletion strains, locus YLR370C, strain arc18, stronger effect = lower value",0.899 (active)
same,normalized growth,"S. cerevisiae deletion strains, locus YLR371W, strain rom2, stronger effect = lower value",0.646 (active)
same,normalized growth,"S. cerevisiae deletion strains, locus YLR384C, strain iki3, stronger effect = lower value",0.87 (active)
same,normalized growth,"S. cerevisiae deletion strains, locus YLR418C, strain cdc73, stronger effect = lower value",0.31 (active)
same,normalized growth,"S. cerevisiae deletion strains, locus YML016C, strain PPZ1, stronger effect = lower value",0.85 (active)
same,normalized growth,"S. cerevisiae deletion strains, locus YML032C, strain rad52, stronger effect = lower value",0.923
same,normalized growth,"S. cerevisiae deletion strains, locus YML120C, strain ndi1, stronger effect = lower value",0.818 (active)
same,normalized growth,"S. cerevisiae deletion strains, locus YML124C, strain tub3, stronger effect = lower value",0.896 (active)
same,normalized growth,"S. cerevisiae deletion strains, locus YMR058W, strain fet3, stronger effect = lower value",0.8 (active)
same,normalized growth,"S. cerevisiae deletion strains, locus YMR078C, strain ctf18, stronger effect = lower value",0.915
same,normalized growth,"S. cerevisiae deletion strains, locus YMR125W, strain sto1, stronger effect = lower value",0.669 (active)
same,normalized growth,"S. cerevisiae deletion strains, locus YMR129W, stronger effect = lower value",0.847 (active)
same,normalized growth,"S. cerevisiae deletion strains, locus YMR205C, strain PFK2, stronger effect = lower value",0.653 (active)
same,normalized growth,"S. cerevisiae deletion strains, locus YMR223W, strain ubp8, stronger effect = lower value",0.815 (active)
same,normalized growth,"S. cerevisiae deletion strains, locus YMR231W, strain pep5, stronger effect = lower value",0.859 (active)
same,normalized growth,"S. cerevisiae deletion strains, locus YMR307W, strain GAS1, stronger effect = lower value",0.654
same,normalized growth,"S. cerevisiae deletion strains, locus YNL067W, strain RPL9B, stronger effect = lower value",0.896
same,normalized growth,"S. cerevisiae deletion strains, locus YNL071W, strain lat1, stronger effect = lower value",0.377 (active)
same,normalized growth,"S. cerevisiae deletion strains, locus YNL153C, strain GIM3, stronger effect = lower value",0.868 (active)
same,normalized growth,"S. cerevisiae deletion strains, locus YNL183C, strain NPR1, stronger effect = lower value",0.959
same,normalized growth,"S. cerevisiae deletion strains, locus YNL209W, strain ssb2, stronger effect = lower value",0.902 (active)
same,normalized growth,"S. cerevisiae deletion strains, locus YNL233W, strain BNI4, stronger effect = lower value",0.828 (active)
same,normalized growth,"S. cerevisiae deletion strains, locus YNL248C, strain rpa49, stronger effect = lower value",0.617 (active)
same,normalized growth,"S. cerevisiae deletion strains, locus YNL250W, strain rad50, stronger effect = lower value",0.949
same,normalized growth,"S. cerevisiae deletion strains, locus YNL271C, strain bni1, stronger effect = lower value",0.855 (active)
same,normalized growth,"S. cerevisiae deletion strains, locus YNL298W, strain CLA4, stronger effect = lower value",0.943
same,normalized growth,"S. cerevisiae deletion strains, locus YNL307C, strain MCK1, stronger effect = lower value",0.737 (active)
same,normalized growth,"S. cerevisiae deletion strains, locus YNL322C, strain KRE1 (second series), stronger effect = lower value",0.902 (active)
same,normalized growth,"S. cerevisiae deletion strains, locus YNR049C, strain mso1, stronger effect = lower value",0.903 (active)
same,normalized growth,"S. cerevisiae deletion strains, locus YNR052C, strain pop2, stronger effect = lower value",0.875 (active)
same,normalized growth,"S. cerevisiae deletion strains, locus YOL006C, strain TOP1, stronger effect = lower value",0.598
same,normalized growth,"S. cerevisiae deletion strains, locus YOL012C, strain htz1",0.342
same,normalized growth,"S. cerevisiae deletion strains, locus YOL147C, strain pex11, stronger effect = lower value",0.921 (active)
same,normalized growth,"S. cerevisiae deletion strains, locus YOR001W, strain rrp6, stronger effect = lower value",0.807 (active)
same,normalized growth,"S. cerevisiae deletion strains, locus YOR061W, strain CKA2, stronger effect = lower value",0.925
same,normalized growth,"S. cerevisiae deletion strains, locus YOR069W, strain VPS5, stronger effect = lower value",0.915 (active)
same,normalized growth,"S. cerevisiae deletion strains, locus YOR070C, strain gyp1, stronger effect = lower value",0.856 (active)
same,normalized growth,"S. cerevisiae deletion strains, locus YOR080W, strain dia2, stronger effect = lower value",0.908 (active)
same,normalized growth,"S. cerevisiae deletion strains, locus YOR083W, strain WHI5, stronger effect = lower value",0.82 (active)
same,normalized growth,"S. cerevisiae deletion strains, locus YOR106W, strain vam3, stronger effect = lower value",0.752 (active)
same,normalized growth,"S. cerevisiae deletion strains, locus YOR136W, strain idh2, stronger effect = lower value",0.942
same,normalized growth,"S. cerevisiae deletion strains, locus YOR144C, strain elg1, stronger effect = lower value",0.927 (active)
same,normalized growth,"S. cerevisiae deletion strains, locus YOR184W, strain ser1, stronger effect = lower value",0.577 (active)
same,normalized growth,"S. cerevisiae deletion strains, locus YOR231W, strain MKK1, stronger effect = lower value",1.01
same,normalized growth,"S. cerevisiae deletion strains, locus YOR265W, strain rbl2, stronger effect = lower value",0.883 (active)
same,normalized growth,"S. cerevisiae deletion strains, locus YOR270C, strain vph1, stronger effect = lower value",0.583 (active)
same,normalized growth,"S. cerevisiae deletion strains, locus YOR290C, strain snf2, stronger effect = lower value",0.785 (active)
same,normalized growth,"S. cerevisiae deletion strains, locus YOR316C, strain cot1, stronger effect = lower value",0.939
same,normalized growth,"S. cerevisiae deletion strains, locus YPL051W, strain arl3, stronger effect = lower value",0.73 (active)
same,normalized growth,"S. cerevisiae deletion strains, locus YPL055C, strain LGE1, stronger effect = lower value",0.722 (active)
same,normalized growth,"S. cerevisiae deletion strains, locus YPL078C, strain atp4, stronger effect = lower value",0.791 (active)
same,normalized growth,"S. cerevisiae deletion strains, locus YPL106C, strain sse1, stronger effect = lower value",0.521 (active)
same,normalized growth,"S. cerevisiae deletion strains, locus YPL240C, strain hsp82, stronger effect = lower value",0.825 (active)
same,normalized growth,"S. cerevisiae deletion strains, locus YPL256C, strain CLN2, stronger effect = lower value",0.949
same,normalized growth,"S. cerevisiae deletion strains, locus YPR119W, strain clb2, stronger effect = lower value",0.907 (active)
same,normalized growth,"S. cerevisiae deletion strains, locus YPR141C, strain kar3, stronger effect = lower value",0.926
same,normalized growth,"S. cerevisiae deletion strains, locus YPR163C, strain tif3, stronger effect = lower value",0.749 (active)
same,normalized growth,"S. cerevisiae deletion strains, locus YPR167C, strain met16, stronger effect = lower value",0.899 (active)
same,normalized growth,"S. cerevisiae deletion strains, strain wtn01, stronger effect = lower value",0.909
same,normalized growth,"S. cerevisiae strains, strain wild type, stronger effect = lower value",0.882 (active)
